From PubChem BioAssay (EPA / NIEHS) come the findings set out here.

Results filed as inconclusive are left out. Activity calls are given as the source filed them. The calls were made as follows, unless noted: active = hit-call score of the fitted dose curve at least 0.9, where 1 is the maximum; inactive = score below 0.9.

Experiment [1] deals with Transcriptional activator Myb (Homo sapiens) (UniProt P10242). Nature of the experiment: ATG_Myb_CIS: Attagene CIS-FACTORIAL HepG2 Assay for human Myeloblastosis (Myb) Proto-Oncogene Transcription Factor (AID 2282986). The conditions noted are these: HepG2 Attagene CIS-FACTORIAL Myb reporter transcription; actives raise or lower the signal. The essentials:
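Transiently transfected HepG2 cells, treated 24 h. Reporter mRNA quantified by RT-PCR/capillary electrophoresis; bidirectional fit relative to DMSO.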

In experiment [2] the target is Nuclear respiratory factor 1 (Homo sapiens) (UniProt Q16656). The experiment in a line: ATG_NRF1_CIS: Attagene CIS-FACTORIAL HepG2 Assay for human Nuclear Respiratory Factor 1 (NRF1) Orphan Gene (AID 2282987). Conditions: HepG2 NRF1 cis-element reporter, Attagene multiplex; actives raise or lower the signal. The method, boiled down:
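Cells (HepG2, transient MRTU transfection) are exposed to compound for 24 h, then RNA isolated and reporter mRNA amplified and fluorescently labelled. Fragments are separated by capillary electrophoresis; signal change is fitted bidirectionally relative to DMSO.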

Experiment [3] can be described thus: ATG_NFI_CIS: Attagene CIS-FACTORIAL HepG2 Assay for human Nuclear Factor I (NFI) (AID 2282989). The conditions noted are these: HepG2 cis-regulatory reporter, NFI response element transcription; actives raise or lower the signal. The method, boiled down: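 Cells: human liver HepG2, transiently transfected with promoter-regulated reporter transcription units. Exposure 24 h. Detection: fluorescent RT-PCR products separated by capillary electrophoresis, normalised to DMSO negative control.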

Experiment [4] has as its target Myc proto-oncogene protein (Homo sapiens) (UniProt P01106). The experiment in a line: ATG_Myc_CIS: Attagene CIS-FACTORIAL HepG2 Assay for human Myelocytomatosis (Myc) Proto-Oncogene Transcription Factor (AID 2282990). Conditions: HepG2, Attagene cis-reporter transcription factor activity; actives raise or lower the signal. The essentials: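 Multiplexed cis-reporter transcription in HepG2 cells after 24 h chemical treatment. Reporter mRNA measured by RT-PCR and capillary electrophoresis fluorescence; activity fitted bidirectionally against DMSO control.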

A short description of experiment [5]: ATG_NF_kB_CIS: Attagene CIS-FACTORIAL HepG2 Assay for human Nuclear Factor Kappa B (NF-kB) (AID 2282991). Conditions: HepG2 Attagene cis-factorial NF-kB reporter mRNA; actives raise or lower the signal. The essentials: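 Measures mRNA induction of an NF-kB-responsive cis-element reporter in HepG2 cells transfected with multiple reporter units, sampled 24 h post-dosing; quantified by fluorescence after RT-PCR and capillary electrophoresis, fitted for activation or inhibition against DMSO.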

Experiment [6] is described as follows: ATG_NRF2_ARE_CIS: Attagene CIS-FACTORIAL HepG2 Assay for human Nuclear Factor Erythroid 2 Related Factor 2 (NFR2) response to Antioxidant Response Elements (ARE) (AID 2282992). The conditions noted are these: HepG2 Attagene ARE/NRF2 reporter, transcription factor activity; actives raise or lower the signal. The essentials:
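Readout: reporter mRNA quantified by RT-PCR plus FAM-labelled primer extension, HpaI digestion and capillary electrophoresis, 24 h after dosing transfected HepG2 cells. Gain or loss of signal is fitted bidirectionally against DMSO baseline.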

The nature of experiment [7]: ATG_Oct_MLP_CIS: Attagene CIS-FACTORIAL HepG2 Assay for human Octamer-Binding Transcription Factor (Oct) (AID 2282993). The conditions noted are these: HepG2 Attagene cis-factorial Oct reporter, mRNA; actives raise or lower the signal. The essentials: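 HepG2, transient MRTU transfection, cis promoter elements; 24 h dosing; RT-PCR/CE fluorescence read-out of reporter mRNA; fit both directions vs DMSO.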

The nature of experiment [8]: BSK_3C_TissueFactor: BioMAP Diversity Plus: 3C Assay for Tissue Factor Biomarker Activity (AID 2282997). Conditions: BioMAP 3C HUVEC, tissue factor biomarker readout; actives raise or lower the signal. The method, boiled down:
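After a 24 h chemical exposure of primary human umbilical vein endothelial cells, Tissue Factor levels were quantified by ELISA.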

Experiment [9] in a line: BSK_3C_uPAR: BioMAP Diversity Plus: 3C Assay for Urokinase-type plasminogen activator receptor (uPAR) Biomarker Activity (AID 2282998). Conditions: BioMAP 3C HUVEC, uPAR biomarker ELISA; actives raise or lower the signal. The method, boiled down:
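A multiplexed primary-cell system built on human umbilical vein endothelium was used, with chemical present for 24 h before reading. Cell-surface uPAR was detected by ELISA; signal change in either direction counted against DMSO.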
(An ELISA detects its analyte on a solid surface through an enzyme-linked reagent.)

Experiment [10] is described as follows: BSK_3C_VCAM1: BioMAP Diversity Plus: 3C Assay for Vascular cell adhesion molecule 1 (VCAM1) Biomarker Activity (AID 2282999). The conditions noted are these: BioMAP 3C HUVEC, VCAM1 ELISA, cytokine-stimulated; actives raise or lower the signal. The method, boiled down: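 Vascular primary endothelium (human umbilical vein) was exposed to chemicals and assayed 24 h later. VCAM-1 levels came from ELISA, with DMSO serving as baseline for bidirectional fitting.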

The nature of experiment [11]: BSK_4H_Eotaxin3: BioMAP Diversity Plus: 4H Assay for Eotaxin 3 Biomarker Activity (AID 2283000).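 As to outcome: CCL26 protein level quantified by ELISA in parallel with SRB cytotoxicity check.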 Conditions: primary human endothelial cells (HUVEC); actives raise or lower the signal. The essentials: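 Chemicals were added to human umbilical vein endothelium cultures, and Eotaxin-3 was quantified by ELISA at 24 h. Values were derived by bidirectional fitting with DMSO serving as negative control and activity baseline.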

Experiment [12] has as its target human Peroxisome Proliferator-activated Receptor alpha (PPARa), PPARA (gene 5465) (UniProt Q07869). The experiment in a line: ATG_PPARa_TRANS: Attagene TRANS-FACTORIAL HepG2 Assay for human Peroxisome Proliferator-activated Receptor alpha (PPARa) (AID 2283001; active = hit-call score of the fitted dose curve at least 0.9, where 1 is the maximum). The method, boiled down:
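Exposure: 24 h, transiently transfected HepG2 cells. Endpoint: GAL4-UAS reporter mRNA, RT-PCR with capillary electrophoresis fluorescence. Baseline: DMSO; increases fitted.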

The target of experiment [13] is human Peroxisome Proliferator-activated Receptor delta (PPARd), PPARD (gene 5467) (UniProt Q03181). Nature of the experiment: ATG_PPARd_TRANS: Attagene TRANS-FACTORIAL HepG2 Assay for human Peroxisome Proliferator-activated Receptor delta (PPARd) (AID 2283002; active = hit-call score of the fitted dose curve at least 0.9, where 1 is the maximum). The essentials: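 Multiplexed trans-activation format: HepG2 liver cells expressing exogenous NR-Gal4 chimeras and GAL4-UAS reporters were exposed for 24 h. Reporter mRNA was detected by RT-PCR with capillary electrophoresis fluorescence; activity fitted as gain of signal relative to DMSO.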

Read-out in experiment [14]: Intercellular Adhesion Molecule 1 (ICAM1), ICAM1 (gene 3383)
The experiment in a line: BSK_3C_ICAM1: BioMAP Diversity Plus: 3C Assay for Intercellular Adhesion Molecule 1 (ICAM1) Biomarker Activity (AID 2283003). The conditions noted are these: primary human endothelial cells (HUVEC); actives raise or lower the signal. The method, boiled down:
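ELISA read-out of ICAM-1; HUVEC (primary human), 3C system, 24 h post-dosing; bidirectional fit vs DMSO baseline.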

A short description of experiment [15]: BSK_3C_Proliferation: Cell Proliferation Assessment in the BioMAP Diversity Plus: 3C Assay (AID 2283006).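 As to AC50: potency may reflect either rise or fall in cell number versus DMSO.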 The conditions noted are these: primary human endothelial cells (HUVEC). The essentials:
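HUVEC, sub-confluent; 48 h chemical exposure; 10% TCA fix, 0.1% SRB stain, A560 total protein. Gain or loss of signal fitted both directions vs DMSO control.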

For experiment [16], the target named is Peroxisome proliferator-activated receptor gamma (Homo sapiens) (UniProt P37231). Nature of the experiment: ATG_PPARg_TRANS: Attagene TRANS-FACTORIAL HepG2 Assay for human Peroxisome Proliferator-activated Receptor-gamma (PPARg) (AID 2283007; active = hit-call score of the fitted dose curve at least 0.9, where 1 is the maximum). The essentials: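 Gain-of-signal endpoint relative to DMSO, derived from reporter mRNA levels quantified by RT-PCR and capillary electrophoresis. Cells were HepG2 transiently expressing a chimeric NR-Gal4 construct with GAL4-UAS reporters, exposed to chemicals for 24 h.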

Experiment [17] has as its target Nuclear receptor subfamily 1 group I member 2 (Homo sapiens) (UniProt O75469). The experiment in a line: ATG_PXR_TRANS: Attagene TRANS-FACTORIAL HepG2 Assay for human Pregnane X Receptor (PXR) (AID 2283008; active = hit-call score of the fitted dose curve at least 0.9, where 1 is the maximum). The essentials:
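Trans-factorial format: exogenous NR-Gal4 fusion activity, not endogenous factor, in transfected human HepG2 liver cells. After 24 h dosing, RNA isolated, reverse-transcribed, amplified and resolved by capillary electrophoresis; induction scored versus DMSO.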

The target in experiment [18] is Cellular tumor antigen p53 (Homo sapiens) (UniProt P04637). The experiment in a line: ATG_p53_CIS: Attagene CIS-FACTORIAL HepG2 Assay for human p53 Transcription Factor (AID 2282994). Conditions: HepG2 p53 cis-element reporter, Attagene mRNA; actives raise or lower the signal. The essentials:
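Read-out: reporter mRNA by RT-PCR plus capillary electrophoresis with fluorescence detection. Human HepG2 liver cells carried transfected multi-reporter cis-element constructs, dosed 24 h. Gain or loss of signal fitted bidirectionally against DMSO control.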

Experiment [19] has as its target Retinoic acid receptor alpha (Homo sapiens) (UniProt P10276). The experiment in a line: ATG_RARa_TRANS: Attagene TRANS-FACTORIAL HepG2 Assay for human Retinoic Acid Receptor alpha (RARa) (AID 2283005; active = hit-call score of the fitted dose curve at least 0.9, where 1 is the maximum). The essentials: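 HepG2 cells transiently transfected with multiple reporter units expressing chimeric RARα-GAL4 fusion, with GAL4-UAS-driven reporters. After 24 h compound exposure, reporter mRNA induction quantified by RT-PCR and capillary electrophoresis with fluorescent labeling; gain-of-signal fitted relative to DMSO control.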

Experiment [20] concerns the target human Retinoic Acid Receptor beta (RARb), RARB (gene 5915) (UniProt P10826). Nature of the experiment: ATG_RARb_TRANS: Attagene TRANS-FACTORIAL HepG2 Assay for human Retinoic Acid Receptor beta (AID 2283004; active = hit-call score of the fitted dose curve at least 0.9, where 1 is the maximum). The method, boiled down:
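Transient transfection of HepG2 with multiple reporter units → chemical dosing, 24 h → total RNA isolation → RT with oligo(dT) → reporter-specific PCR, 6-FAM primer extension, HpaI digest → capillary electrophoresis. Positive direction vs DMSO control.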

Chain of human Peroxisome Proliferator-activated Receptor alpha (PPARa), PPARA (gene 5465) (Q07869 whole entry, looked up, the tested form may be a part): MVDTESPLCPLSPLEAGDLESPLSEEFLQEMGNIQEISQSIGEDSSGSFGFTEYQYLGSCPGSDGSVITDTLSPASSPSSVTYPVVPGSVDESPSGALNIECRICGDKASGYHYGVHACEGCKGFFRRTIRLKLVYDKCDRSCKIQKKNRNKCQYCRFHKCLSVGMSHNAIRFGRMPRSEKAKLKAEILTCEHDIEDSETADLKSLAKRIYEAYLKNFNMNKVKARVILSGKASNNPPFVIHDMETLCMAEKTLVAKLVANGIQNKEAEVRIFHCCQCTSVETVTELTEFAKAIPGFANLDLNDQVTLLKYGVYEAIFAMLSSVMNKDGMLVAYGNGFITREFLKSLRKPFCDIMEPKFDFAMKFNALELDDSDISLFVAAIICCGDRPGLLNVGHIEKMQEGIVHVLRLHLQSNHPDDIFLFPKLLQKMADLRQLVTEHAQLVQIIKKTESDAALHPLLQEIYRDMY
Chain of Retinoic acid receptor alpha (Homo sapiens) (P10276 whole entry, looked up, the tested form may be a part): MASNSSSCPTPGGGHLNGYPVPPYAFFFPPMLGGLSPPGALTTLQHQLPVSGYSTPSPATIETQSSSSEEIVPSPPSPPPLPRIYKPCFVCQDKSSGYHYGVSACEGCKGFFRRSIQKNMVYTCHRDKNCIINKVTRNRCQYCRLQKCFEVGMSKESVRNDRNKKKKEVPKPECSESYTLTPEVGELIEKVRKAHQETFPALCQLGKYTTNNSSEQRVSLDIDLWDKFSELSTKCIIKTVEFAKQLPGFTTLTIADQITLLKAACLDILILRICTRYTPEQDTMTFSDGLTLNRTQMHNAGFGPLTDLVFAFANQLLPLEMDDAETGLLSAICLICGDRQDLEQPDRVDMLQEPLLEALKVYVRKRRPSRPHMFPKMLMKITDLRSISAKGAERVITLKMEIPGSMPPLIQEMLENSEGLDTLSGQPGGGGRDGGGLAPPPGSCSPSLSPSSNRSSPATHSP
Chain of Myc proto-oncogene protein (Homo sapiens) (P01106 whole entry, looked up): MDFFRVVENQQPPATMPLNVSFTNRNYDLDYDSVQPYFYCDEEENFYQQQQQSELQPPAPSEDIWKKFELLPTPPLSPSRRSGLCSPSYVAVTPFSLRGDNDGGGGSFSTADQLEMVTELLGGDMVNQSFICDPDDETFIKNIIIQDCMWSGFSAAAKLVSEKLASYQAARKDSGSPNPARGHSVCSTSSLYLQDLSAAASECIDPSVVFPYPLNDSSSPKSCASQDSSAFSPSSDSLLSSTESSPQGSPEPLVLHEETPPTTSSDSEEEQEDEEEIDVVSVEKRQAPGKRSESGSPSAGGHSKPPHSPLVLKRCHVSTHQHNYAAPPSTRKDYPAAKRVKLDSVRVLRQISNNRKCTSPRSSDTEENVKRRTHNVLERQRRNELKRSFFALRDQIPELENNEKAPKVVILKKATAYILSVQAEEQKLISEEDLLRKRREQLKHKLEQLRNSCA
Chain of Nuclear receptor subfamily 1 group I member 2 (Homo sapiens) (O75469 whole entry, looked up, the tested form may be a part): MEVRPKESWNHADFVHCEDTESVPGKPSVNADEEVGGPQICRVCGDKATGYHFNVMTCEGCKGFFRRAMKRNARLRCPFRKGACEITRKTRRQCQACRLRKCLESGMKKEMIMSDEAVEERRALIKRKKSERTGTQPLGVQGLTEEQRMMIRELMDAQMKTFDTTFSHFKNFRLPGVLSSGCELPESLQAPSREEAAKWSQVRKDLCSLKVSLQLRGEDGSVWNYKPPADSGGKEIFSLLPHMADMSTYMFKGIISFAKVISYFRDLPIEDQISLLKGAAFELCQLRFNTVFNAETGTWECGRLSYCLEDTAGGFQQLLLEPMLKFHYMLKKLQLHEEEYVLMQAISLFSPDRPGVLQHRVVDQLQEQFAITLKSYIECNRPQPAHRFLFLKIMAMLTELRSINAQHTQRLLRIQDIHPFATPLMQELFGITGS
Chain of Peroxisome proliferator-activated receptor gamma (Homo sapiens) (P37231 whole entry, looked up, the tested form may be a part): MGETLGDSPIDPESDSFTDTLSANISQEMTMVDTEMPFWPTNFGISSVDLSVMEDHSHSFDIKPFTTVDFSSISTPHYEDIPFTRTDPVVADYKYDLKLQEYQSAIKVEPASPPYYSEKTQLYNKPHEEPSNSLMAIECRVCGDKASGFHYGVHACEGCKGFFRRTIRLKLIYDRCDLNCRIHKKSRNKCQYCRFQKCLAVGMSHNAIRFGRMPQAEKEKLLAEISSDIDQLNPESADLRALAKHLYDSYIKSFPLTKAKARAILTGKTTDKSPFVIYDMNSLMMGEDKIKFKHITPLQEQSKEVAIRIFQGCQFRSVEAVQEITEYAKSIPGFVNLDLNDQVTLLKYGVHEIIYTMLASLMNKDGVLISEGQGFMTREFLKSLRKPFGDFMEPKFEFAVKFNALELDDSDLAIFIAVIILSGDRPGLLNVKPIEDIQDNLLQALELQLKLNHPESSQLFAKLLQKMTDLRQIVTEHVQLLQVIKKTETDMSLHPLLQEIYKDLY
Chain of Nuclear respiratory factor 1 (Homo sapiens) (Q16656 whole entry, looked up, the tested form may be a part): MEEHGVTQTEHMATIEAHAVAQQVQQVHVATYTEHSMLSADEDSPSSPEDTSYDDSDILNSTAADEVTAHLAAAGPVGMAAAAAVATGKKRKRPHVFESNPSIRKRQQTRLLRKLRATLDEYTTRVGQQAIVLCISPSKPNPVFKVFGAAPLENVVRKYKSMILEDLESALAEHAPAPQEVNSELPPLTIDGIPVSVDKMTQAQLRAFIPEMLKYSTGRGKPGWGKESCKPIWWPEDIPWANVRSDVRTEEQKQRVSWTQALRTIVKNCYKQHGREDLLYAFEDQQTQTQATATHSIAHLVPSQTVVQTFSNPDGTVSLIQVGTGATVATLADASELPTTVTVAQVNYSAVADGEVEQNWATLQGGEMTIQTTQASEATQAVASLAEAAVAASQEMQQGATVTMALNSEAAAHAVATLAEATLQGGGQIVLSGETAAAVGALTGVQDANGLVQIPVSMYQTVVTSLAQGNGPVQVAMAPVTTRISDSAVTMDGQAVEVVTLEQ
Chain of Transcriptional activator Myb (Homo sapiens) (P10242 whole entry, looked up): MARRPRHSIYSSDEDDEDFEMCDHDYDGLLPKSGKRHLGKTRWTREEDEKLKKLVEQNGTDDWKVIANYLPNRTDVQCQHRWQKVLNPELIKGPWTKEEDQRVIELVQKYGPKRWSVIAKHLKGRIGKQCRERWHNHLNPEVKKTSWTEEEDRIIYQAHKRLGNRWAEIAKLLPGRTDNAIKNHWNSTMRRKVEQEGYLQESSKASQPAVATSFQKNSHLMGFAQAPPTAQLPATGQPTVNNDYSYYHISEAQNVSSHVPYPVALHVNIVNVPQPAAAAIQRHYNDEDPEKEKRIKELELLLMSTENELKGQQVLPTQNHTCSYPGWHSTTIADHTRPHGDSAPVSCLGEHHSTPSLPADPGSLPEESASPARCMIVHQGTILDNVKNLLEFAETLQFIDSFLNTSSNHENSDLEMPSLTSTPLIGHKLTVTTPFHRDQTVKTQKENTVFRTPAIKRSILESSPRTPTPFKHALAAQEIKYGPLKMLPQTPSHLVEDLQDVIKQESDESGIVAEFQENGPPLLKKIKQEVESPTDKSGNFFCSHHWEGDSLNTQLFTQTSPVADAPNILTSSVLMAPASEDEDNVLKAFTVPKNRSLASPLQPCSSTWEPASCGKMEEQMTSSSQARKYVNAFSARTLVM
Chain of human Peroxisome Proliferator-activated Receptor delta (PPARd), PPARD (gene 5467) (Q03181 whole entry, looked up, the tested form may be a part): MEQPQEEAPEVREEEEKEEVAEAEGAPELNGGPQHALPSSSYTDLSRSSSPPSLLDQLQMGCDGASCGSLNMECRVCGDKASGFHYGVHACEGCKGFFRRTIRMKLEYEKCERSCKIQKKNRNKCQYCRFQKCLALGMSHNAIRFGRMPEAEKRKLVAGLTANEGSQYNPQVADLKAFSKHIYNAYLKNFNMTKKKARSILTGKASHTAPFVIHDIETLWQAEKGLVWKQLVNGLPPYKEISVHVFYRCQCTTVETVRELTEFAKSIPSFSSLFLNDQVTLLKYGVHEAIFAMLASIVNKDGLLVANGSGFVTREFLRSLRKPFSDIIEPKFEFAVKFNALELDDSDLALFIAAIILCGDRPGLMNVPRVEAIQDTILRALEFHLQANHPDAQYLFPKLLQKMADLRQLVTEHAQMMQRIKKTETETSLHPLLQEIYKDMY
Chain of Cellular tumor antigen p53 (Homo sapiens) (P04637 whole entry, looked up): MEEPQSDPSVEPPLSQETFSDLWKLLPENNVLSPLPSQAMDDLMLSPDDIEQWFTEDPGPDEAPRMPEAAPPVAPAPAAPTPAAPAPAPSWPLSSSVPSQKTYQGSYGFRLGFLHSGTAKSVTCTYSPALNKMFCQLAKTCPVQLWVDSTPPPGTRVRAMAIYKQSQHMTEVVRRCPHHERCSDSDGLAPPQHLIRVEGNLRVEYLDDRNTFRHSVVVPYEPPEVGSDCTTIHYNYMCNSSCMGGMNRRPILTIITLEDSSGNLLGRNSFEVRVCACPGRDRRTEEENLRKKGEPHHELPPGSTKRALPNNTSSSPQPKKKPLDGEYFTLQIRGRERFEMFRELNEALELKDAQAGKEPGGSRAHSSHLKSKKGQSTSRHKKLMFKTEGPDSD
Chain of human Retinoic Acid Receptor beta (RARb), RARB (gene 5915) (P10826 whole entry, looked up): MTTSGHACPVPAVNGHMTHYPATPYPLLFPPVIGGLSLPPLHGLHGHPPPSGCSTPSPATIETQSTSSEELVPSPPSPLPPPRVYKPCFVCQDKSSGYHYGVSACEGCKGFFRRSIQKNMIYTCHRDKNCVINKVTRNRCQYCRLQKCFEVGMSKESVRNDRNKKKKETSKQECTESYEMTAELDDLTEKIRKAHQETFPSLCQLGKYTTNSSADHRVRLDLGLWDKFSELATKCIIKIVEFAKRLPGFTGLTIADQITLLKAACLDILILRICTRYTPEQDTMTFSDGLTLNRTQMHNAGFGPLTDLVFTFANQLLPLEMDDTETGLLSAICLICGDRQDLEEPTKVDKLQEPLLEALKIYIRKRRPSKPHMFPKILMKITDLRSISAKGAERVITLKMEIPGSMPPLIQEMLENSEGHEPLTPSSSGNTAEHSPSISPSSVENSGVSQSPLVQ

In general, AC50 refers to the concentration giving half of the maximal activity seen. On to `Nc1cc2c3c(c1)C(c1ccccc1)=N[C@@H](NC(=O)c1cccnc1)C(=O)N3CC2`, for which the compound was called inactive in [1], in experiment [2], in experiment [3], in experiment [4], in experiment [5] and in [6]. Besides, the result in [8], in experiment [9], in experiment [10], in experiment [11], in [12] and in experiment [13] was inactive. Further, the outcome in experiment [14] and in experiment [15] was inactive. The figures for the AC50 in [7], in experiment [16] and in [17] were 52.9 µM (active), 48.4 µM (active) and 11.2 µM (active), respectively.

Consider `O=S1(=O)OCC2C(CO1)C1(Cl)C(Cl)=C(Cl)C2(Cl)C1(Cl)Cl` (stereo unspecified), for which the compound was called inactive in experiment [1], in [2], in experiment [8], in experiment [10], in [13] and in experiment [14]. For the same compound, the AC50 was 178 µM (active) in experiment [3]; 172 µM (active) in experiment [4]; 8.15 µM (active) in experiment [5]; 44.5 µM (active) in [6]; 170 µM (active) in experiment [7]; 18.3 µM (active) in [18]. The AC50 in experiment [9] is 20 µM (active); in experiment [11], 13.1 µM (active); in [15], 25.1 µM (active); in [17] it was 2.37 µM (active).

On to `O=[N+]([O-])c1ccccc1`, for which the compound was called inactive in experiment [1], in [2], in experiment [3], in experiment [4], in experiment [5] and in experiment [6]. Also, the compound was classed as inactive in experiment [7], in experiment [18], in experiment [8], in experiment [9], in experiment [10] and in experiment [11]. Moreover, the result in experiment [14], in [19], in experiment [15] and in experiment [17] was inactive.

As to `NC(=O)C(F)(F)C(F)(F)F`, the outcome in [1], in experiment [2], in experiment [3], in experiment [4], in [5] and in [6] was inactive. The call in [7], in [18], in experiment [8], in experiment [9], in experiment [10] and in experiment [11] was inactive. In addition, the call in experiment [12], in experiment [13], in experiment [14], in [20], in experiment [19] and in [15] was inactive. Moreover, the compound was classed as inactive in experiment [16] and in experiment [17].

`c1cc2c3c(cccc3c1)CC2`: the call in experiment [1], in experiment [2], in experiment [3], in experiment [4], in experiment [5] and in experiment [6] was inactive. Also, the outcome in [7], in experiment [8], in experiment [9], in experiment [10], in [11] and in [12] was inactive. The outcome in experiment [14], in experiment [20], in experiment [19], in experiment [15], in experiment [16] and in [17] was inactive.

For `O=C(O)C1C(C(=O)O)C2(Cl)C(Cl)=C(Cl)C1(Cl)C2(Cl)Cl` (stereo unspecified), the result in experiment [1], in [2], in experiment [3], in [4], in [5] and in experiment [6] was inactive. The call in experiment [7], in [18], in experiment [8], in [9], in experiment [10] and in experiment [11] was inactive. Also, the outcome in [12], in experiment [14] and in experiment [15] was inactive.

Take `CCCCN(CCCC)N=O`: the outcome in experiment [1], in [2], in [3], in experiment [4], in experiment [5] and in experiment [6] was inactive. Further, the result in experiment [7], in [8], in experiment [9], in experiment [10], in experiment [11] and in experiment [12] was inactive. In addition, the outcome in experiment [14] and in [15] was inactive.
